Reference: PubChem BioAssay (Tox21)
Unmarked numbers belong to inactive results. Results filed as inconclusive are left out. A call without a number means that no potency is given here. The source made the active and inactive calls. Unless noted, calls come from the whole dose curve; as a rule, active = well fitted curve in the direction sought with a large enough effect in the repeat runs; inconclusive = weak or mixed curves; inactive = no such curve, though single readings can be large; an effect the other way counts as inactive or inconclusive.

How the values were obtained:
[1] = biological target: Thyrotropin-releasing hormone receptor (Homo sapiens) (UniProt P34981); assay: qHTS assay to identify small molecule agonists of the thyrotropin-releasing hormone receptor (TRHR) signaling pathway (AID 1346891; calls by dose curve; note: series mostly up to about 58 µM)
In short: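 Screening of agonists relied on calcium signalling in HEK293 cells expressing human TRHR: dye loading 2 h at 37 °C preceded compound addition and a 3-min fluorescence time course.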

[2] = Caspase-3/7 induction in CHO-K1 cells by small molecules, qHTS cell viability counter screen (AID 1346979); note: nearly all actives have a fitted effect of over 35% in size; note: potency is the fitted concentration of half-maximal effect
In short: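 CellTiter-Fluor viability check, qHTS format: wild-type CHO-K1, 16hr compound treatment, 1hr reagent incubation, fluorescence read.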

[3] = Caspase-3/7 induction in CHO-K1 cells by small molecules, qHTS assay (AID 1346980); note: nearly all actives have a fitted effect of over 15% in size
In short: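 Luminescent Caspase-Glo 3/7 read (30min, room temperature) quantified apoptosis induction. Cells were wild-type CHO-K1, treated with compound for 17hr at 37 C and 5% CO2.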

[4] = Caspase-3/7 induction in HepG2 cells by small molecules, qHTS cell viability counter screen (AID 1346981); note: nearly all actives have a fitted effect of over 30% in size; note: potency is the fitted concentration of half-maximal effect
In short: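 In this quantitative HTS counter screen, compounds delivered in DMSO were left on unmodified HepG2 cells for 16 hr at 37 C. Viability was then determined fluorometrically with CellTiter-Fluor, in parallel with caspase-3/7 induction in the same wells.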

[5] = biological target: Nuclear receptor subfamily 1 group I member 2 (Homo sapiens) (UniProt O75469); assay: Human pregnane X receptor (PXR) small molecule agonists, qHTS assay (AID 1346982); note: nearly all actives have a fitted effect of over 35% in size; note: potency is the fitted concentration of half-maximal effect
In short: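 Reporter HepG2 cells expressing PXR-Luc are cultured in charcoal-stripped FBS (5%), treated with compounds for 24 hr at 37 C, and assayed by ONE-Glo luminescence after 30 min at room temperature.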

[6] = Caspase-3/7 induction in HepG2 cells by small molecules, qHTS assay (AID 1346978); note: nearly all actives have a fitted effect of over 15% in size
In short: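 Caspase-3/7 induction was measured by Caspase-Glo 3/7 luminescence (30 min, room temperature) after a 17 hr compound exposure of wild-type HepG2 cells seeded at 2,000 per well and pre-incubated 5 hr.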

[7] = biological target: Nuclear receptor subfamily 1 group I member 2 (Rattus norvegicus) (UniProt Q9R1A7); assay: Rat pregnane X receptor (rPXR) activation by small molecules, qHTS assay (AID 1346983); details: rPXR luciferase reporter cells, One-Glo luminescence, 24 h; max activation: hits give high values; note: nearly all actives have a fitted effect of over 20% in size
In short: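 Luminescent readout (One-Glo luciferase, 30 min room temperature) followed 24 hr compound treatment at 37 C of rPXR cells plated 2,000 per well and preincubated 5hr; qHTS format with compounds delivered in DMSO.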

[8] = biological target: Nuclear receptor subfamily 1 group I member 2 (Homo sapiens) (UniProt O75469); assay: CYP3A4 induction through human pregnane X receptor (PXR) by small molecules, qHTS assay (AID 1346984); note: nearly all actives have a fitted effect of over 40% in size
In short: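 Induction measured in HepG2-based DPX-2 cells co-expressing human PXR and a CYP3A4 promoter-driven luciferase. After a 24-hour compound exposure, cells received CYP3A4 luciferin substrate at 3uM final for 3 hours, and light output was then recorded.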

[9] = biological target: Nuclear receptor subfamily 1 group I member 2 (Homo sapiens) (UniProt O75469); assay: Human pregnane X receptor (PXR) activation by small molecules, qHTS assay (AID 1346985); note: nearly all actives have a fitted effect of over 40% in size; note: potency is the fitted concentration of half-maximal effect
In short: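 DPX-2 cells (HepG2 co-transfected with a PXR response element and a CYP3A4-promoter luciferase construct) were seeded at 2,000 per well, rested 5 hr at 37C, then exposed to DMSO-dissolved compounds for 24 hr. Activation was read as luciferase luminescence.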

[10] = Human pregnane X receptor (PXR) small molecule agonists, qHTS cell viability counter screen (AID 1346977); note: nearly all actives have a fitted effect of over 50% in size; note: potency is the fitted concentration of half-maximal effect
In short: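 Tox21 qHTS format; PXR-Luc HepG2, 2,000/well, charcoal-stripped FBS 5%. Cpd exposure 24hr. Read: CellTiter-Fluor fluorescence, multiplexed with luciferase.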

Sequence of Nuclear receptor subfamily 1 group I member 2 (Rattus norvegicus) (Q9R1A7 whole entry, looked up): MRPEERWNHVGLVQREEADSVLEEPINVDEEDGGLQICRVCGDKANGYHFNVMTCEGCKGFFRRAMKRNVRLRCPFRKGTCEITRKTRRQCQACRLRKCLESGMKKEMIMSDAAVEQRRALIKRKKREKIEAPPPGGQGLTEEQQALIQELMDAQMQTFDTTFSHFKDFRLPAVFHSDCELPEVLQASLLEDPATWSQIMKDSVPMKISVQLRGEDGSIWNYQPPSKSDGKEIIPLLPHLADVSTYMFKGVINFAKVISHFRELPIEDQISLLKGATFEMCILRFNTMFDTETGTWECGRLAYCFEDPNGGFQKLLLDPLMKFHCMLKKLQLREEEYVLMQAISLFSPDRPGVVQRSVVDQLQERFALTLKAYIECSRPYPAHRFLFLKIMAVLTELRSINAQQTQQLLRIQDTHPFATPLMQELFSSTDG
Sequence of Nuclear receptor subfamily 1 group I member 2 (Homo sapiens) (O75469 whole entry, looked up): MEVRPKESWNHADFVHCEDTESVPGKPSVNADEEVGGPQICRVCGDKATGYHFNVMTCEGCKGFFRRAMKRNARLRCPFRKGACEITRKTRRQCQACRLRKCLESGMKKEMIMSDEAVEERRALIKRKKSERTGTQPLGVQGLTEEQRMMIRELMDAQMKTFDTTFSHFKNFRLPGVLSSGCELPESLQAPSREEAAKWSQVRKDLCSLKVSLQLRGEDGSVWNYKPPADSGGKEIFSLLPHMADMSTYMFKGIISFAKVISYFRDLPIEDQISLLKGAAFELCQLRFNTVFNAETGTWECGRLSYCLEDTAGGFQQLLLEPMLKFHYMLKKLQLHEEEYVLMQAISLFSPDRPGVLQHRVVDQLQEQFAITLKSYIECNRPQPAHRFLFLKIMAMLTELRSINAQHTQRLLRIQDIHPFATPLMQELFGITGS
Sequence of Thyrotropin-releasing hormone receptor (Homo sapiens) (P34981 whole entry, looked up): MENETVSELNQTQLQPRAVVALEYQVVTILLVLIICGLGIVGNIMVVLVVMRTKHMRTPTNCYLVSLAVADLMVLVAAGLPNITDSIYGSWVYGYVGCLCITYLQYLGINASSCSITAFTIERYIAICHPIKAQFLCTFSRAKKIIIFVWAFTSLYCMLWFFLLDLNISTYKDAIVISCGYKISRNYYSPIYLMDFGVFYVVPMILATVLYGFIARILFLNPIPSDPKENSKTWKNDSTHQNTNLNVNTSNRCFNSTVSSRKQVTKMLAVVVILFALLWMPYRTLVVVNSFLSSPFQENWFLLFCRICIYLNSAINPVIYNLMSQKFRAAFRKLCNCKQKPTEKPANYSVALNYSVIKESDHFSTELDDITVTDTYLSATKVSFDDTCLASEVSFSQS

Compound	Potency [1]	Potency [2]	Potency [3]	Potency [4]	Potency [5]	Potency [6]	max activation [7] [%]	Potency [8]	Potency [9]	Potency [10]
C=C(C)CCCC(C)CCO (stereo not given)	inactive	inactive	inactive	inactive	54.5 µM (active)	–	–	–	–	–
O=C1c2ccccc2C(=O)C1(O)O	inactive	54.8 µM (active)	inactive	–	61.4 µM (active)	–	–	–	–	–
O=C(CCCN1CC=C(n2c(=O)[nH]c3ccccc32)CC1)c1ccc(F)cc1	inactive	inactive	inactive	inactive	–	inactive	0.857	inactive	–	–
COC(=O)C1=C(C)NC(C)=C(C(=O)O[C@@H]2CCCN(Cc3ccccc3)C2)[C@@H]1c1cccc([N+](=O)[O-])c1	inactive	29.8 µM (active)	inactive	–	2.11 µM (active)	inactive	–	–	–	–
C/C=C(/C(=C/C)c1ccc(O)cc1)c1ccc(O)cc1	inactive	–	inactive	–	inactive	–	0.107	inactive	inactive	–
CC(=O)c1ccc([N+](=O)[O-])cc1	–	inactive	inactive	inactive	–	inactive	–	–	–	inactive
Oc1cccc(O)c1O	inactive	–	inactive	–	60.6 µM (active)	inactive	-5.99	inactive	inactive	–
CC(=O)N/N=C/c1ccc([N+](=O)[O-])o1	inactive	29.8 µM (active)	inactive	inactive	–	–	-3.83	inactive	inactive	–
CC(=O)Nc1ccc(C)cc1C	–	inactive	inactive	inactive	inactive	inactive	–	–	–	inactive
C/C=C\C/C=C/CCCCCCCCOC(C)=O	inactive	–	inactive	inactive	61.1 µM (active)	inactive	–	–	–	–
O=C=Nc1cccc(C(F)(F)F)c1	inactive	–	inactive	inactive	–	inactive	–	–	–	–
COC(=O)c1nc(Cl)c(Cl)nc1N	inactive	8.41 µM (active)	inactive	–	10.6 µM (active)	inactive	–	–	–	–
NNC(=O)CP(=O)(c1ccccc1)c1ccccc1	inactive	inactive	inactive	inactive	inactive	inactive	–	inactive	inactive	–
CN1CCCC(CC2c3ccccc3Sc3ccccc32)C1 (stereo not given)	inactive	–	inactive	inactive	inactive	–	-1.72	–	inactive	–
CN1C(=O)c2ccccc2C1=O	inactive	–	inactive	inactive	inactive	inactive	–	–	–	–
CCOC(=O)c1ccccc1C(=C1C=C(Br)C(=O)C(Br)=C1)c1cc(Br)c(O)c(Br)c1	inactive	–	inactive	–	51.3 µM (active)	–	–	–	–	–

Compound	Potency [1]	Potency [2]	Potency [3]	Potency [4]	Potency [5]	Potency [6]	max activation [7] [%]	Potency [8]	Potency [9]	Potency [10]
CCCCCCCC/C=C\CCCCCCCCCCCC(=O)O	–	inactive	inactive	inactive	inactive	inactive	–	–	–	inactive
COc1ccccc1Oc1c(NS(=O)(=O)c2ccc(C(C)(C)C)cc2)nc(-c2ncccn2)nc1OCCO	inactive	–	inactive	–	–	inactive	–	–	–	–
Cc1cccc(O)c1N	inactive	61.8 µM (active)	inactive	inactive	inactive	–	–	–	–	–
N#[N+]c1ccc2c(S(=O)(=O)[O-])cccc2c1O	inactive	–	inactive	inactive	inactive	inactive	–	–	–	–
Oc1cc2c(cc1O)[C@H]1c3ccc(O)c(O)c3OC[C@@]1(O)C2	inactive	27.6 µM (active)	inactive	55.1 µM (active)	inactive	–	–	–	–	–
CC[C@]1(O)C[C@H]2CN(CCc3c([nH]c4ccccc34)[C@@](C(=O)OC)(c3cc4c(cc3OC)N(C=O)[C@H]3[C@@](O)(C(=O)OC)[C@H](OC(C)=O)[C@]5(CC)C=CCN6CC[C@]43[C@@H]65)C2)C1	inactive	–	inactive	–	–	inactive	–	–	8.91 µM (active)	–
O=c1cc(-c2ccccc2)oc2cc(O)cc(O)c12	–	61.1 µM (active)	inactive	54.5 µM (active)	48.6 µM (active)	inactive	–	–	–	–
O=C=Nc1ccc(Cl)c(Cl)c1	–	inactive	inactive	inactive	26.9 µM (active)	inactive	–	–	–	inactive
c1ccc(C[n+]2cccc3ccccc32)cc1	–	inactive	inactive	inactive	inactive	inactive	–	–	–	inactive
c1ccc2sc(SN(C3CCCCC3)C3CCCCC3)nc2c1	–	inactive	inactive	inactive	17 µM (active)	inactive	–	–	–	inactive
CCC1CO1 (stereo not given)	–	inactive	inactive	inactive	inactive	inactive	–	–	–	inactive
Cc1cccc(N(C)C(=S)Oc2ccc3c(c2)CCC3)c1	–	inactive	inactive	inactive	10.6 µM (active)	inactive	–	–	–	–
c1csc(SSc2cccs2)c1	–	34.4 µM (active)	–	inactive	9.69 µM (active)	inactive	–	–	–	–
CC1(CN2CCC(n3c(=O)[nH]c4ccccc43)CC2)OCc2ccccc2-n2cccc21 (stereo not given)	–	29.8 µM (active)	inactive	–	29.8 µM (active)	–	–	inactive	4.47 µM (active)	29.8 µM (active)
CCC(C)COC(C)=O (stereo not given)	–	inactive	inactive	inactive	inactive	inactive	–	–	–	–
